Experimental data: PubChem BioAssay (NCI)
Compounds without any hit were thinned out: in the full panel of roughly 83,000, 20% have a hit.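 Growth was measured after 48 h exposure to one concentration of compound in 96-well plates. Values under 10 count as active.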 Unmarked numbers belong to inactive results. Activity calls are given as the source filed them.

How the values were obtained:
Assay in all cases: NCI-60 one-dose screen, 48 h (100 = growth as untreated, 0 = no growth, -100 = all killed)
Conditions in all cases: 10 µM unless noted
DU-145 prostate = test system: DU-145 prostate
K-562 leukemia = test system: K-562 leukemia
MALME-3M melanoma = test system: MALME-3M melanoma
MDA-MB-231 breast = test system: MDA-MB-231 breast
RXF 393 renal = test system: RXF 393 renal
SF-268 CNS = test system: SF-268 CNS
SF-295 CNS = test system: SF-295 CNS
SF-539 CNS = test system: SF-539 CNS
UACC-257 melanoma = test system: UACC-257 melanoma
HCT-15 colon = test system: HCT-15 colon
HT29 colon = test system: HT29 colon
SNB-75 CNS = test system: SNB-75 CNS
SNB-19 CNS = test system: SNB-19 CNS
U251 CNS = test system: U251 CNS
PC-3 prostate = test system: PC-3 prostate
SK-MEL-5 melanoma = test system: SK-MEL-5 melanoma
UACC-62 melanoma = test system: UACC-62 melanoma
LOX IMVI melanoma = test system: LOX IMVI melanoma
SK-MEL-28 melanoma = test system: SK-MEL-28 melanoma
M14 melanoma = test system: M14 melanoma

| Structure (SMILES) | growth (DU-145 prostate) | growth (K-562 leukemia) | growth (MALME-3M melanoma) | growth (MDA-MB-231 breast) | growth (RXF 393 renal) | growth (SF-268 CNS) | growth (SF-295 CNS) | growth (SF-539 CNS) | growth (UACC-257 melanoma) | growth (HCT-15 colon) | growth (HT29 colon) | growth (SNB-75 CNS) | growth (SNB-19 CNS) | growth (U251 CNS) | growth (PC-3 prostate) | growth (SK-MEL-5 melanoma) | growth (UACC-62 melanoma) | growth (LOX IMVI melanoma) | growth (SK-MEL-28 melanoma) | growth (M14 melanoma) |
| --- | --- | --- | --- | --- | --- | --- | --- | --- | --- | --- | --- | --- | --- | --- | --- | --- | --- | --- | --- | --- |
| COc1ccc(OC)c(Nc2nc3nonc3nc2Nc2cc(OC)ccc2OC)c1 | 55.5% | 75.5% | 29.9% | -1.9% (active) | 14.8% | 45.6% | 77.9% | 9.98% (active) | 52.1% | 73.5% | 42.6% | 18.7% | 76.1% | 11.5% | 79.4% | 12% | 47% | 34.3% | 58.1% | – |
| CNC=O | 77.9% | 107% | 97% | 98.7% | 42.3% | 99.3% | 96.8% | 88.8% | 91.1% | 99.3% | 92.6% | 86.8% | 97.5% | 100% | 98.1% | 59.9% | 96.2% | 97.1% | 96.6% | – |
| Cc1cc(N2CCCCC2)nc(N(CCNc2ccnc3cc(Cl)ccc23)Cc2ccccn2)n1 | 61.9% | 7.83% (active) | 74.1% | 49.6% | 30.7% | 71.8% | 21.5% | 39.2% | 66.9% | 17.6% | – | 80.3% | 75% | 41.8% | 45.1% | 48.8% | 67.5% | – | 62.7% | 45% |
| CCCc1cc(=O)oc2c3c(c4c(c12)OC(C)(C)C=C4)O[C@@H](C)[C@H](C)C3=O | 79.4% | 47.6% | 90% | 71.9% | 18.4% | 86.4% | 69.9% | 81% | 55.1% | 98.1% | 41% | 87.7% | 93.6% | 65.7% | 40.7% | 32.1% | 66% | 81.2% | – | – |
| Nc1ccn(C2OC(F)(CO)C(O)C2F)c(=O)n1 (stereo unspecified) | 24.6% | 69% | 57.4% | 93.4% | 82.4% | 47.1% | 55.2% | 46.9% | 62.6% | 63.1% | – | 68.3% | 36.8% | 29.8% | 50.1% | 47.4% | 49.3% | 73.1% | 74.3% | 1.59% (active) |
| N[C@@H]1CCC[C@H]1NCCCCN1C(=O)c2cccc3cccc(c23)C1=O | 59.8% | 60.4% | 116% | 58.2% | 72.8% | 52.6% | 84.4% | 7.65% (active) | 100% | 81.8% | – | 84.4% | 85.5% | 59% | 61.6% | 93.1% | 95.7% | 24.4% | 89.5% | 64% |
| Nc1c(C(=O)c2ccccc2)nnc2ncnn12 | 106% | 97.1% | 107% | 93% | 110% | 102% | 103% | 117% | 95.4% | 111% | 100% | 96.9% | 105% | 95.8% | 97.9% | 98.6% | 99.7% | 101% | 133% | – |
| COc1cccc(-c2cnco2)c1OCc1c(C)c(COc2c(OC)cccc2-c2cnco2)c(C)c(COc2c(OC)cccc2-c2cnco2)c1C | 73.2% | 85% | 43.5% | 30.5% | 45.7% | 53.7% | 82.1% | 19.3% | 58.4% | 89.6% | 32.7% | 13% | 67.4% | 40% | 71.3% | 45.3% | 42.2% | 45.6% | 55.7% | – |
| CC1(C)C(=O)/C(=C\c2cccnc2)C[C@]2(C)[C@H]3CC=C4[C@@H]5C[C@@](C)(C(=O)O)CC[C@]5(C)CC[C@@]4(C)[C@]3(C)CC[C@@H]12 | 104% | 80.7% | 126% | 101% | 92.2% | 98.9% | 93.9% | 101% | 87.7% | 87.5% | – | 82% | 96.8% | 89% | 75.3% | 109% | 97.7% | 99.5% | 109% | 100% |
| CN=C1C=CC(=C(c2ccc(N(C)C)cc2)c2ccc(N(C)C)cc2)C=C1 | -6.79% (active) | 2.18% (active) | -56.6% (active) | -46.9% (active) | -50.8% (active) | -56.5% (active) | -30.4% (active) | -38.3% (active) | -43% (active) | 7.06% (active) | – | -26.7% (active) | 3.16% (active) | -57.5% (active) | 2.74% (active) | -98.5% (active) | -50.2% (active) | -59.3% (active) | -44.9% (active) | -65.4% (active) |
| CCOc1ccc(S(=O)(=O)c2ccc(C)cc2)c2c1no[n+]2[O-] | 86.2% | 46.1% | 81.3% | 81.2% | 81.8% | 99.1% | 82.9% | 87% | 95.8% | – | 52.8% | – | 87.9% | 80.1% | 82.1% | 72.5% | 78.5% | 87.1% | 104% | 93.4% |
| Cc1ccc(Nc2ccc(Nc3ccc(C)cc3S(=O)(=O)O)c3c2C(=O)c2ccccc2C3=O)c(S(=O)(=O)O)c1 | 102% | 100% | 101% | 95.6% | 107% | 103% | 101% | 102% | 112% | 103% | – | 85.3% | 108% | 107% | 83% | 102% | 97.3% | 102% | 107% | 88% |
| CCOC(=O)c1c(C)nc2c(c1N)/C(=C/c1ccc(OC)cc1)C(=O)N2Cc1ccc(F)cc1 | -90.8% (active) | 4.12% (active) | -21.3% (active) | -54.7% (active) | -78.6% (active) | -23.6% (active) | -1.56% (active) | -20.5% (active) | -52.7% (active) | -80.6% (active) | – | -13.7% (active) | -67.4% (active) | -81.5% (active) | -52.5% (active) | -87.9% (active) | -78.2% (active) | -93.1% (active) | -39.9% (active) | -56% (active) |
| CN1C[C@@H](c2ccc(Cl)cc2)[C@]2(NC(=S)N(c3ccc(F)c(Cl)c3)C2=O)[C@@]12C(=O)NC1C=CC(Cl)=C[C@H]12 (stereo partly specified) | 67.3% | 10.3% | 91.2% | 31.6% | 21.3% | 54% | 46.8% | 73.5% | 65% | 48.5% | – | 53.2% | 47.2% | 59.9% | 8.42% (active) | 44.5% | 55.7% | 43.5% | 72.6% | -31.2% (active) |
| C/C(=N\NC(=O)Cn1c(-c2ccc(S(C)(=O)=O)cc2)nc2cc(Cl)ccc21)c1ccc(Cl)cc1 | 90% | 62.9% | 90.3% | 73.4% | 79.3% | 72.4% | 81.1% | 83.1% | 79.2% | 77% | – | 69.7% | 84.3% | 79.7% | 49.2% | 84.2% | 76.2% | 89.4% | 90% | 81% |
| CO[C@H]1/C=C/O[C@@]2(C)Oc3c(C)c(O)c4c(c3C2=O)C(=O)C(/C=N/N(c2ccccc2)c2ccccc2)=C(NC(=O)/C(C)=C\C=C\[C@H](C)[C@H](O)[C@@H](C)[C@@H](O)[C@@H](C)[C@H](OC(C)=O)[C@@H]1C)C4=O | 12.9% | 7.47% (active) | -43.9% (active) | -40.1% (active) | -61.9% (active) | 14.9% | -72.3% (active) | -69.8% (active) | -22.5% (active) | -20.3% (active) | -12.7% (active) | 19.6% | 19.1% | -72.7% (active) | -2.79% (active) | -88.2% (active) | -71.1% (active) | -81.1% (active) | -58.3% (active) | – |
